Source: PubChem BioAssay (NCI)
About 83,000 compounds went through this panel and 20% of them were active in at least one assay; those are over-represented in the sample as a whole.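 Treatment: one concentration, 48 hours, 96-well format. Scoring: percent growth, with anything below 10 considered active.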 Values without a mark were called inactive. Activity calls are given as the source filed them.

Legend:
Experiment in all cases: NCI-60 one-dose screen, 48 h (100 = growth as untreated, 0 = no growth, -100 = all killed)
Conditions in all cases: 10 µM unless noted
[1] = tested on: SK-MEL-2 melanoma
[2] = tested on: EKVX NSCLC
[3] = tested on: SN12C renal
[4] = tested on: UO-31 renal
[5] = tested on: TK-10 renal
[6] = tested on: ACHN renal
[7] = tested on: CAKI-1 renal
[8] = tested on: A498 renal
[9] = tested on: CCRF-CEM leukemia
[10] = tested on: MOLT-4 leukemia

| Structure (SMILES) | growth [1] | growth [2] | growth [3] | growth [4] | growth [5] | growth [6] | growth [7] | growth [8] | growth [9] | growth [10] |
| --- | --- | --- | --- | --- | --- | --- | --- | --- | --- | --- |
| COc1ccc(Cn2cc(C#N)c(N)c2C(C)=O)cc1 | 106% | 104% | 89.8% | 95.9% | 99.8% | 103% | 93.6% | 83.9% | 94.7% | 101% |
| Cc1ccc(/C=N/Nc2nc(Nc3ccccc3)nc(Nc3ccc(S(N)(=O)=O)cc3)n2)cc1 | 77.8% | 78.1% | 82.5% | 68.1% | 94.5% | 61.2% | 61% | 54.7% | 42% | 40.4% |
| Cc1ccc(Nc2nc(SC(C)C)nc(-c3ccccc3)c2C#N)cc1 | 112% | 81.7% | 95.8% | 88.4% | 82.1% | 88.4% | 75.8% | 62.3% | 81.7% | 100% |
| O=C(CCCCCCNC(=O)C(O)(O)C(F)(F)F)Nc1ccc(-c2ccccc2)cc1 | -37.4% (active) | 34.2% | 14.6% | -1.11% (active) | 5.83% (active) | -18.3% (active) | 2.61% (active) | -7.85% (active) | 23.6% | 14.1% |
| CC(C)(C)c1cc(NC(=O)Nc2ccc(-c3cn4c5c(sc4n3)CCc3c[nH]cc3-5)cc2)no1 | -11.7% (active) | 32.9% | 44.2% | 7.92% (active) | 65.2% | 21.2% | 13.9% | -17.9% (active) | 15.1% | -10.8% (active) |
| CSc1ccc(/C(=N/N=C(N)N)c2ccc(F)cc2)cc1 | 48.6% | 36.6% | 36.9% | 30.5% | 39.1% | 35.8% | 15.6% | 5.39% (active) | 5.74% (active) | -2.76% (active) |
| CC(=O)Nc1cc(N2CCOCC2)c2nc(NC(=O)c3[nH]c(C)c(Cl)c3Cl)sc2c1 | 83% | 85.1% | 49.8% | 57.9% | 112% | 49.3% | 93.1% | 95.6% | 74.2% | 65% |
| CC[C@H](CC[C@@H](C)[C@H]1CC[C@H]2[C@@H]3CC(=O)C4=CC(=O)/C(=C/c5ccc([N+](=O)[O-])cc5)C[C@]4(C)[C@H]3CC[C@]12C)C(C)C | 114% | 109% | 98.4% | 79.6% | 104% | 93.9% | 90.8% | 108% | 56.1% | 84.3% |
| Cc1ccc(N2CCN(C3=C(Cl)C(=O)c4ncccc4C3=O)CC2)cc1 | 94.4% | 97% | 27.8% | 32% | 133% | 1.41% (active) | 44.3% | 111% | 5.41% (active) | 13.9% |
| CC1=C(C)C(=O)C(Nc2cccc(C(=O)OC(C)(C)C)c2)=C(Cl)C1=O | 95.8% | 90.2% | 84.1% | 86.5% | 116% | 79.6% | 76.1% | 59.8% | 21.9% | 45.3% |
| COC(=O)c1ccc(NC2=C(Cl)C(=O)C(C)=C(C)C2=O)cc1 | 69.1% | 53.2% | 80.2% | 65.1% | 112% | 63.2% | 43.3% | 58.6% | 9.06% (active) | 9.07% (active) |
| O=C(COc1ccc(/C=C2\C(=O)Nc3cc(Cl)ccc32)cc1)Nc1ccc(Cl)cc1 | 95.6% | 78.2% | 78.9% | 46.5% | 127% | 57.8% | 55.4% | 102% | 48.9% | 50.1% |
| Nc1ncc(-c2ccc3ncnc(NCc4ccccc4)c3c2)cn1 | 71% | 23.5% | 29.5% | 15.1% | -7.11% (active) | 25.2% | 17.4% | 22.4% | 42.3% | 17.7% |
| CN1CCN(Cc2ccc(NC(=O)c3cncc(C#Cc4cnc5ccc(OCCCS(C)(=O)=O)nn45)c3)cc2C(F)(F)F)CC1 | -82% (active) | -10.7% (active) | -15.8% (active) | -12.9% (active) | -6.6% (active) | -16.1% (active) | -14% (active) | -90.9% (active) | 6.43% (active) | 2.88% (active) |
| COc1ccc2c(c1)c(-c1nn3cc(-c4ccncc4)nc3s1)cn2C | 104% | 77.6% | 84.3% | 53.3% | 130% | 71.4% | 50.6% | 83.7% | 43.9% | 47.2% |
| O=C(CSc1nc2ccccc2c(=O)n1-c1ccccc1)N/N=C/c1ccc(Oc2ccc(Br)cc2)cc1 | 93% | 60.7% | 40.7% | 91.5% | 101% | 91.4% | 70.8% | 82.3% | 56.9% | 55.5% |
| O=C(CCCCCCNC(=O)C(O)(O)C(F)(F)F)Nc1ccc(Br)cc1 | -24.7% (active) | 33.3% | 20.1% | -2.06% (active) | -2.6% (active) | -15.8% (active) | -13.9% (active) | -13.9% (active) | 23.9% | 13.2% |
| O=C(CCCCCCNC(=O)c1csc(Br)n1)NO | 57.3% | 53.3% | 73.4% | 22.7% | -3.87% (active) | 13.9% | 21% | -4.04% (active) | 16.1% | 17.4% |
| C/C(=N/N)c1nnn(-c2ccc(Br)cc2)c1C | 112% | 99.5% | 91% | 79.7% | 98.1% | 101% | 91.6% | 93.3% | 109% | 93.6% |
| CN1CCN(Cc2ccc(NC(=O)c3cncc(C#Cc4cnc5ccc(N)nn45)c3)cc2C(F)(F)F)CC1 | -27.9% (active) | 37.1% | 15.7% | 96.3% | 40.4% | 27.7% | 13.8% | 67% | 11.8% | 7.21% (active) |
| O=[N+]([O-])c1ccc(NC(=S)NNC(=S)Nc2ccc(F)cc2)cc1 | 105% | 94.8% | 90.7% | 70.2% | 103% | 78.9% | 68.7% | 81.4% | 103% | 80.8% |
| COC(=O)c1cccc(NC2=C(Cl)C(=O)C(C)=C(C)C2=O)c1 | 98% | 92.2% | 92.6% | 89.4% | 150% | 104% | 94.2% | 87.7% | 6.54% (active) | 11.3% |
